Results: PubChem BioAssay
The source made the active and inactive calls. Unless noted, the rule behind the calls is not given here.

Tests used:
[1] = A549 cell viability effects, profiling panel, calcein-AM fluorescence, 48 h, basal (AID 1162); settings: higher = more signal; note: test concentration not given here
[2] = adipocyte viability effects, profiling panel, cell-based, 3T3-L1 adipocytes, calcein-AM fluorescence, 48 h, basal (AID 1163); settings: 3T3-L1 adipocytes viability, higher = more signal; note: test concentration not given here
[3] = HepG2 cell viability effects, profiling panel, calcein-AM fluorescence, 48 h, basal (AID 1164); settings: higher = more signal; note: test concentration not given here
[4] = MM1S cell viability effects, profiling panel, calcein-AM fluorescence, 48 h, basal (AID 1165); settings: higher = more signal;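 note: viability of MM1S multiple myeloma cells under basal unstimulated conditions; test concentration not given here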
[5] = basal RPMI8226 viability, no added stimulus, profiling panel, cell-based, calcein-AM fluorescence, 48 h, PK04 Diversity Set (AID 1166); settings: RPMI8226 myeloma viability, higher = more signal;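 note: cells grown under basal conditions without added stimulus; test concentration not given here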
[6] = basal HepG2 mitochondrial membrane potential changes, profiling panel, cell-based, JC-1 fluorescence, 24 h, 100 nL compound (AID 1167); settings: higher = more signal; note: test concentration not given here
[7] = basal 3T3-L1 adipocyte mitochondrial potential changes, profiling panel, cell-based, JC-1 fluorescence, 3T3-L1 adipocytes, 24 h, 100 nL compound (AID 1168); settings: JC-1 mitochondrial fluorescence, higher = more signal, called active from +8 up or from −8 down; note: test concentration not given here
[8] = basal RPMI8226 mitochondrial membrane potential changes, profiling panel, cell-based, JC-1 fluorescence, 24 h, 100 nL compound (AID 1169); settings: RPMI8226 myeloma, JC-1 mitochondrial potential fluorescence, higher = more signal; note: test concentration not given here
[9] = basal MM1S mitochondrial membrane potential changes, profiling panel, cell-based, JC-1 fluorescence, 24 h, 100 nL compound (AID 1170); settings: higher = more signal; note: test concentration not given here
[10] = A549 lung cancer cell viability effects, profiling panel, resazurin fluorescence, 24 h, PK04 Diversity Set (AID 1171); settings: higher = more signal, called active from +8 up or from −8 down; note: test concentration not given here
[11] = HepG2 liver cancer cell viability effects, profiling panel, resazurin fluorescence, 24 h, PK04 Diversity Set (AID 1172); settings: higher = more signal; note: test concentration not given here
[12] = basal S. cerevisiae growth modulation, no modifier, primary screen, OD600, strain BY4716, 24 h, basal condition (AID 1173); settings: OD600, 24 h, higher = more signal, called active from +8 up or from −8 down
[13] = MM1S myeloma cell viability, profiling panel, resazurin fluorescence, basal, 24 h, PK04 Diversity Set (AID 1174); settings: higher = more signal, called active from +8 up or from −8 down;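 note: MM1S multiple myeloma cell line; test concentration not given here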
[14] = target: Dihydroorotate dehydrogenase (quinone), mitochondrial (Plasmodium falciparum (isolate 3D7)) (UniProt Q08210); assay: PfDHODH enzyme inhibitors, primary screen, biochemical, C-terminal His tag, absorbance 600 nm (AID 1175); settings: DCIP absorbance 600 nm, higher = more signal, called active from +8 up or from −8 down;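 note: recombinant parasite enzyme with a five histidine tag at its C terminus; test concentration not given here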
Sequence of Dihydroorotate dehydrogenase (quinone), mitochondrial (Plasmodium falciparum (isolate 3D7)) (Q08210 whole entry, looked up): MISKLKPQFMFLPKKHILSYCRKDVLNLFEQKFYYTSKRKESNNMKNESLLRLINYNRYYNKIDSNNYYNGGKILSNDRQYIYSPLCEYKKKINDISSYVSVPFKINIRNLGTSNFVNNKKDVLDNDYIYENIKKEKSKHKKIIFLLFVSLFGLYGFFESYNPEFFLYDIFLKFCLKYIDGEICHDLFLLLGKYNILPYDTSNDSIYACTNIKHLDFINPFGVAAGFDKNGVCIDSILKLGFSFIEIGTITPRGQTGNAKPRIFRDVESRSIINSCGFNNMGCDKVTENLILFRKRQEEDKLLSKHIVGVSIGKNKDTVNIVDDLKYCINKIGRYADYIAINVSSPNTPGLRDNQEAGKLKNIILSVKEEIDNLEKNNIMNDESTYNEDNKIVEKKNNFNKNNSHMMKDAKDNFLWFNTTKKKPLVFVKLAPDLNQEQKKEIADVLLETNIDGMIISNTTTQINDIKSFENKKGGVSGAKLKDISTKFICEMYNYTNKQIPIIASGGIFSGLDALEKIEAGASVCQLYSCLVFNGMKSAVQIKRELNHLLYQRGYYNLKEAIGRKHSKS

[15] = P. aeruginosa biofilm formation inhibitors, primary screen, strain PAO1, LB-PBS medium, absorbance 600 nm (AID 1176); note: test concentration not given here; settings: P. aeruginosa PAO1 growth/biofilm, A600, 12 h; higher = more signal
[16] = S. cerevisiae RM11-1a growth modifiers, primary screen, strain RM11-1a, OD600, basal, 24 h (AID 1177); settings: OD600, 24 h, higher = more signal, called active from +8 up or from −8 down;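 note: cultures grown under basal conditions with no added stressor; test concentration not given here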
[17] = E. coli acrAB mutant growth effects, primary screen, E. coli filamentation inducers, strain DRC39, OD650, 24 h (AID 1178); settings: higher = more signal, called active from +8 up or from −8 down;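 note: growth measured as culture turbidity by optical density at 650 nm; test concentration not given here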
[18] = E. coli acrAB mutant growth effects, primary screen, E. coli filamentation inducers, strain DRC39, OD650, 48 h (AID 1179);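 note: screen aims at cell division blockers that make cells filament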; settings: E. coli DRC39 delta-acrAB growth, higher = more signal, called active from +8 up or from −8 down
[19] = RPMI8226 myeloma cell viability, profiling panel, resazurin fluorescence, basal, 24 h, PK04 Diversity Set (AID 1180); settings: higher = more signal;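 note: RPMI8826 multiple myeloma cell line at 5000 cells per well; test concentration not given here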
[20] = target: E3 ubiquitin-protein ligase XIAP (Homo sapiens) (UniProt P98170); assay: XIAP binders, primary screen, biophysical, small-molecule microarray, fluorescence 635 nm (AID 1181); settings: small-molecule microarray binding, higher = more signal;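 note: score merges 667 nm emission and signal to noise over triplicate slides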
Sequence of E3 ubiquitin-protein ligase XIAP (Homo sapiens) (P98170 whole entry, looked up): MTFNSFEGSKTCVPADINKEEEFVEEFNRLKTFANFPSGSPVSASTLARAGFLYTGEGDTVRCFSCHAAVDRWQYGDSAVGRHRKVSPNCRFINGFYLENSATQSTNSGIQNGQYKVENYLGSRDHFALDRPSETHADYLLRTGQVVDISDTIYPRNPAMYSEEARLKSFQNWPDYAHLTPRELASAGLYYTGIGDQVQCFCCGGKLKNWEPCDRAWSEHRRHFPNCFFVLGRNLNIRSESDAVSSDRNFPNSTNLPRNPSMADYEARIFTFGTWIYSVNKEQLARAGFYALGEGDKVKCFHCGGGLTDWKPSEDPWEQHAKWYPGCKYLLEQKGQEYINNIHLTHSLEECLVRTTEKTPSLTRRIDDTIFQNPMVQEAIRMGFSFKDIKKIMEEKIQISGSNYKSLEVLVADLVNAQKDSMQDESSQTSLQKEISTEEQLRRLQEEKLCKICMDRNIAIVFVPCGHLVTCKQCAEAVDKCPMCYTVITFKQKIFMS

Row | Compound | z-score [1] | z-score [2] | z-score [3] | z-score [4] | z-score [5] | z-score [6] | z-score [7] | z-score [8] | z-score [9] | z-score [10] | z-score [11] | z-score [12] | z-score [13] | composite z-score [14] | z-score [15] | z-score [16] | z-score [17] | z-score [18] | z-score [19] | composite z-score [20]
1 | O=C1c2ccccc2[C@](Cc2ccccc2I)(C(=O)NC2CC2)[C@H](c2ccc(CO)cc2)N1Cc1ccccc1 | 0.465 | -0.241 | -0.236 | -0.349 | -0.253 | 0.478 | 0.174 (inactive) | -0.679 | 0.00466 | 1.47 (inactive) | 0.621 | 0.401 (inactive) | 0.414 (inactive) | 0.159 (inactive) | 0.14 (inactive) | -0.377 (inactive) | -0.0358 (inactive) | 0.0388 (inactive) | 0.535 | -0.0663
2 | COc1ccc([Si](C)(C)[C@@H]2[C@@H](CC(=O)N3Cc4ccccc4C[C@H]3CO)O[C@]3(C(=O)N(C)c4c(Br)cc(C)cc43)[C@H]2C)cc1 | -0.721 | 0.181 | -3.73 | -2.66 | -4.35 | 0.634 | 0.596 (inactive) | -0.976 | -2.23 | -1.18 (inactive) | -2.26 | -1.5 (inactive) | -6.01 (inactive) | 0.961 (inactive) | 1.85 (inactive) | 1.7 (inactive) | 1.34 (inactive) | 1.01 (inactive) | -5.76 | -0.089
3 | CCCCC(O)C1C=CC2C(=O)N(c3ccccc3)C(=O)C2N1Nc1ccccc1F (stereo not given) | -0.0693 | -0.767 | 0.297 | 0.447 | -0.812 | -1.75 | -0.935 (inactive) | -0.425 | -0.444 | -0.684 (inactive) | -0.8 | -0.42 (inactive) | -0.459 (inactive) | -0.365 (inactive) | 1.14 (inactive) | -0.182 (inactive) | -0.221 (inactive) | 0.128 (inactive) | -0.786 | 0.691
4 | CN(C)CCCNC(=O)[C@@]1(C)c2ccccc2C(=O)N(Cc2cc(F)cc(C(F)(F)F)c2)[C@H]1c1ccc(CO)cc1 | 1.04 | -0.0121 | -0.746 | -1.29 | -0.167 | 0.845 | 0.235 (inactive) | 0.521 | -0.496 | 0.896 (inactive) | 0.101 | -0.84 (inactive) | 0.079 (inactive) | -0.478 (inactive) | 0.264 (inactive) | -1.11 (inactive) | 0.706 (inactive) | -0.175 (inactive) | -0.406 | -0.0079
5 | O=C1C[C@]2(c3ccc([N+](=O)[O-])cc3)C(=O)N(CCN3CCOCC3)c3cc(CO)ccc3[C@H]2N1C1CCCCC1 | 0.648 | 0.239 | 1.87 | -0.121 | 0.346 | 0.756 | 0.155 (inactive) | 0.0691 | -0.509 | -1.17 (inactive) | -0.592 | -0.0979 (inactive) | -0.399 (inactive) | -7.11 (inactive) | 0.0993 (inactive) | -0.974 (inactive) | 1.06 (inactive) | 1.66 (inactive) | 0.186 | -0.16
6 | COCCOC(=O)N1C(=O)[C@@]2(c3cc(C#CC4=CCCCC4)ccc31)[C@H](C(=O)N1CCc3cc(OC)c(OC)cc3C1)[C@H]1C(=O)O[C@H](c3ccccc3)[C@H](c3ccccc3)N1[C@@H]2c1ccc(OCCO)cc1 | -0.989 | 0.847 | -1.2 | -1.84 | -0.691 | -0.207 | 1.22 (inactive) | -0.621 | -0.968 | 0.531 (inactive) | 0.149 | 1.18 (inactive) | 0.516 (inactive) | -0.352 (inactive) | 3.64 (inactive) | 1.38 (inactive) | 0.14 (inactive) | -0.316 (inactive) | 0.492 | -0.139
7 | C=CCNC(=O)[C@@H]1[C@H]2C(=O)O[C@H](c3ccccc3)[C@H](c3ccccc3)N2[C@H](c2ccccc2OCCO)[C@@]12C(=O)N(C(=O)OCCOC)c1ccc(C#CCNC(N)=O)cc12 | 0.843 | 0.595 | 0.886 | 0.765 | 0.425 | 0.766 | 0.586 (inactive) | 0.159 | -0.341 | -0.768 (inactive) | -0.359 | 0.808 (inactive) | -0.0716 (inactive) | 0.0199 (inactive) | 1.1 (inactive) | 1.43 (inactive) | 0.404 (inactive) | 0.703 (inactive) | 0.122 | 0.171
8 | CN1C(=O)C2C=CC(C(O)Cc3ccccc3)N(Nc3ccccc3)C2C1=O (stereo not given) | 0.368 | -1.33 | 0.0486 | -1.48 | -0.618 | -1.32 | -1.06 (inactive) | 0.0363 | 0.155 | -0.528 (inactive) | -0.355 | -0.836 (inactive) | -0.808 (inactive) | 0.295 (inactive) | 1.07 (inactive) | 0.217 (inactive) | -0.553 (inactive) | -0.801 (inactive) | -0.541 | -0.189
9 | COCCCNC(=O)C1N=C(c2ccc(OCCCO)cc2)N(c2ccccc2)O1 (stereo not given) | -0.201 | 0.829 | -0.393 | 0.399 | 0.336 | -0.205 | -0.183 (inactive) | -0.492 | -0.213 | 0.938 (inactive) | 0.522 | -0.5 (inactive) | -0.441 (inactive) | 0.0216 (inactive) | -1.45 (inactive) | 0.254 (inactive) | 0.516 (inactive) | 1.03 (inactive) | 0.694 | 0.819
